According to PubChem BioAssay (Tox21):
Inconclusive results are not listed. Calls of active or inactive are those of the source. Calls come from the whole dose curve; as a rule, active = well fitted curve in the direction sought with a large enough effect in the repeat runs; inconclusive = weak or mixed curves; inactive = no such curve, though single readings can be large; an effect the other way counts as inactive or inconclusive.

Assays:
[1] = qHTS RealTime-Glo MT Cell Viability Assay in HEK293 cells - 16 hour (AID 1224872); note: nearly all actives have a fitted effect of over 50% in size; note: potency is the fitted concentration of half-maximal effect; for activity change, negative = cytotoxicity: top concentration of the series differs between compounds
Procedure, shortened: (§1)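 Viability tracked continuously by luminescence as live cells reduce a prosubstrate for NanoLuc; HEK293 cells preincubated 5 h, compound-treated at 37 C, and read at 0, 8, 16, 24, 32 and 40 h.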

[2] = qHTS RealTime-Glo MT Cell Viability Assay in HepG2 cells - 8 hour (AID 1224873); note: nearly all actives have a fitted effect of over 55% in size
Procedure, shortened: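 HepG2 cells mixed with RealTime-Glo MT reagents (NanoLuc plus cell-permeant prosubstrate) were seeded at 600 cells/well, incubated 5 h at 37 C/5% CO2, then pinned with compounds in DMSO; nonlytic luminescence tracked viability during 40 h treatment.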

[3] = qHTS RealTime-Glo MT Cell Viability Assay in HEK293 cells - 40 hour (AID 1224874); conditions: RealTime-Glo luminescence; max response: stronger effect = lower value; note: nearly all actives have a fitted effect of over 50% in size; note: potency is the fitted concentration of half-maximal effect
Procedure, shortened: (§2)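 Luminescence, which tracks viable cell number through reduction of the prosubstrate to a NanoLuc substrate, was read over continuous 37 C culture. Cells (600/well) were premixed with reagent and rested 5 h before 23 nL of compound in DMSO was pinned.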

[4] = A CellTox Green Cytotoxicity Assay to monitor cytotoxicity in HEK293 cells - 24 hour (AID 1224875); note: series mostly up to about 77 µM; nearly all actives have a fitted effect of over 45% in size
Procedure, shortened: (§3)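 Fluorescence from a DNA-binding dye excluded by viable cells was measured repeatedly in the same HEK293 wells (600 cells/well) during continuous compound exposure at 37 C. Each assay gives one read point: 0, 8, 16, 24, 32 or 40 h.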

[5] = A CellTox Green Cytotoxicity Assay to monitor cytotoxicity in HepG2 cells - 16 hour (AID 1224876); note: nearly all actives have a fitted effect of over 45% in size
Procedure, shortened: (§4)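 Real-time cytotoxicity: fluorescence of a cell-impermeant cyanine dye binding DNA of dead HepG2 cells, measured repeatedly (0–40 h) during compound exposure at 37 C. Cells seeded 600/well with reagent, dosed after 5 h.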

[6] = qHTS RealTime-Glo MT Cell Viability Assay in HepG2 cells - 32 hour (AID 1224877); note: nearly all actives have a fitted effect of over 55% in size
Procedure, shortened: (§5)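 Viability was tracked continuously by NanoLuc luminescence from prosubstrate reduced by living HepG2 cells, at successive time points over 40 h of compound exposure. Cells with reagent were preincubated 5 h at 37 °C before compound addition.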

[7] = A CellTox Green Cytotoxicity Assay to monitor cytotoxicity in HepG2 cells - 24 hour (AID 1224878); note: nearly all actives have a fitted effect of over 45% in size
Procedure, shortened: as §4

[8] = A CellTox Green Cytotoxicity Assay to monitor cytotoxicity in HepG2 cells - 40 hour (AID 1224879); note: nearly all actives have a fitted effect of over 40% in size
Procedure, shortened: as §4

[9] = qHTS RealTime-Glo MT Cell Viability Assay in HEK293 cells - 0 hour (AID 1224880); note: top concentration of the series differs between compounds; nearly all actives have a fitted effect of over 45% in size
Procedure, shortened: as §2

[10] = A CellTox Green Cytotoxicity Assay to monitor cytotoxicity in HEK293 cells - 32 hour (AID 1224881); note: nearly all actives have a fitted effect of over 40% in size
Procedure, shortened: as §3

[11] = A CellTox Green Cytotoxicity Assay to monitor cytotoxicity in HepG2 cells - 0 hour (AID 1224882); note: nearly all actives have a fitted effect of over 35% in size
Procedure, shortened: as §4

[12] = A CellTox Green Cytotoxicity Assay to monitor cytotoxicity in HepG2 cells - 32 hour (AID 1224883); note: nearly all actives have a fitted effect of over 50% in size
Procedure, shortened: as §4

[13] = A CellTox Green Cytotoxicity Assay to monitor cytotoxicity in HEK293 cells - 8 hour (AID 1224884); note: nearly all actives have a fitted effect of over 35% in size
Procedure, shortened: as §3

[14] = qHTS RealTime-Glo MT Cell Viability Assay in HepG2 cells - 16 hour (AID 1224885); note: nearly all actives have a fitted effect of over 50% in size
Procedure, shortened: as §5

[15] = qHTS RealTime-Glo MT Cell Viability Assay in HEK293 cells - 24 hour (AID 1224886); note: nearly all actives have a fitted effect of over 50% in size; note: potency is the fitted concentration of half-maximal effect; for activity change, negative = cytotoxicity: top concentration of the series differs between compounds
Procedure, shortened: as §1

[16] = A CellTox Green Cytotoxicity Assay to monitor cytotoxicity in HEK293 cells - 16 hour (AID 1224888); note: nearly all actives have a fitted effect of over 35% in size
Procedure, shortened: as §3

[17] = qHTS RealTime-Glo MT Cell Viability Assay in HepG2 cells - 0 hour (AID 1224889); note: nearly all actives have a fitted effect of over 50% in size
Procedure, shortened: as §5

[18] = A CellTox Green Cytotoxicity Assay to monitor cytotoxicity in HepG2 cells - 8 hour (AID 1224890); note: nearly all actives have a fitted effect of over 45% in size
Procedure, shortened: as §4

[19] = qHTS assay to identify small molecule antagonists of the estrogen receptor alpha (ER-alpha) signaling pathway using the BG1 cell line in the presence of 0.1 nM 17-beta-estradiol - cell viability counter screen (AID 1259241); note: nearly all actives have a fitted effect of over 40% in size
Procedure, shortened: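 Live-cell protease activity (CellTiter-Fluor fluorescence, 30 min) was read in the same wells after VM7Luc4E2 cells had been exposed to compounds with 0.1 nM 17beta-estradiol for 22 hr at 37C.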

[20] = qHTS RealTime-Glo MT Cell Viability Assay in HEK293 cells - 8 hour (AID 1224887)
Procedure, shortened: as §2
% is set by controls: 0 for no effect and ±100 for the full control effect.

Cc1oc(C)c(C(=O)Nc2ccccc2)c1C
inactive: Potency [2] | Potency [4] | Potency [5] | Potency [6] | Potency [7] | Potency [8] | Potency [9] | Potency [10] | Potency [11] | Potency [12] | Potency [13] | Potency [14] | Potency [16] | Potency [17] | Potency [18] | Potency [19]
active: Potency [1] 34.7 µM | Potency [3] 24.5 µM | Potency [15] 34.7 µM

C=CCNc1nc(NCC=C)nc(N2CCN(C(c3ccc(F)cc3)c3ccc(F)cc3)CC2)n1
inactive: Potency [1] | Potency [2] | max response [3] -23.1% | Potency [4] | Potency [5] | Potency [6] | Potency [7] | Potency [8] | Potency [9] | Potency [10] | Potency [11] | Potency [12] | Potency [13] | Potency [14] | Potency [15] | Potency [16] | Potency [17] | Potency [18] | Potency [19]

C=CCCCCCCCCCCCCCCCC
inactive: activity change, negative = cytotoxicity [1] -3.07% [at 6.97 µM] | viability change, negative = cytotoxic [2] -17.7% [at 6.97 µM] | max response [3] -5.15% | activity change [4] -1.9% [at 6.97 µM, stronger effect = higher value] | cytotoxicity increase [5] -18.8% [at 6.97 µM] | activity change, negative = cytotoxic [6] 7.54% [at 6.97 µM] | cytotoxicity [7] -19.1% [at 6.97 µM] | cytotoxicity increase [8] -20.6% [at 6.97 µM] | activity change, negative = cytotoxicity [9] -0.1% [at 6.97 µM] | cytotoxicity increase [10] -2.25% [at 6.97 µM] | cytotoxicity [11] -13.6% [at 6.97 µM] | cytotoxicity increase [12] -20.4% [at 6.97 µM] | cytotoxicity increase [13] -6.36% [at 6.97 µM] | activity change, negative = cytotoxic [14] -8.12% [at 6.97 µM] | activity change, negative = cytotoxicity [15] -6.06% [at 6.97 µM] | activity change, negative = cytotoxicity [20] -0.881% [at 6.97 µM] | activity change [16] -0.39% [at 6.97 µM, stronger effect = higher value] | activity change, negative = cytotoxicity [17] -21.4% [at 6.97 µM] | cytotoxicity increase [18] -16.6% [at 6.97 µM] | activity change, negative = cytotoxicity [19] 0.274% [at 8.39 µM]

C=CC(C)(O)CCCC(C)CCCC(C)CCCC(C)C (stereo not given)
inactive: Potency [1] | Potency [2] | max response [3] 6.13% | Potency [4] | Potency [5] | Potency [6] | Potency [7] | Potency [8] | Potency [9] | Potency [10] | Potency [11] | Potency [12] | Potency [13] | Potency [14] | Potency [15] | Potency [20] | Potency [16] | Potency [17] | Potency [18] | Potency [19]

Cc1cc(OI)c(C(C)C)cc1-c1cc(C(C)C)c(OI)cc1C
inactive: Potency [1] | Potency [2] | max response [3] -0.141% | Potency [4] | Potency [5] | Potency [6] | Potency [7] | Potency [8] | Potency [9] | Potency [10] | Potency [11] | Potency [12] | Potency [13] | Potency [14] | Potency [15] | Potency [20] | Potency [16] | Potency [17] | Potency [18] | Potency [19]

CC(=O)Nc1ccc(N)cc1
inactive: Potency [1] | Potency [2] | max response [3] 4.7% | Potency [4] | Potency [5] | Potency [6] | Potency [7] | Potency [8] | Potency [9] | Potency [10] | Potency [11] | Potency [12] | Potency [13] | Potency [14] | Potency [15] | Potency [16] | Potency [17] | Potency [18] | Potency [19]

C=CC(C)=CCC=C(C)C
inactive: Potency [1] | Potency [2] | max response [3] 4.34% | Potency [4] | Potency [5] | Potency [6] | Potency [7] | Potency [8] | Potency [9] | Potency [10] | Potency [11] | Potency [12] | Potency [13] | Potency [14] | Potency [15] | Potency [20] | Potency [16] | Potency [17] | Potency [18] | Potency [19]

CCOC(=N)CC(=O)OCC
inactive: Potency [1] | Potency [2] | max response [3] -25% | Potency [4] | Potency [5] | Potency [6] | Potency [7] | Potency [8] | Potency [9] | Potency [10] | Potency [11] | Potency [12] | Potency [13] | Potency [14] | Potency [15] | Potency [16] | Potency [17] | Potency [18] | Potency [19]

CCOC(=O)OCC
inactive: Potency [1] | Potency [2] | max response [3] 7.38% | Potency [4] | Potency [5] | Potency [6] | Potency [7] | Potency [8] | Potency [9] | Potency [10] | Potency [11] | Potency [12] | Potency [13] | Potency [14] | Potency [15] | Potency [20] | Potency [16] | Potency [17] | Potency [18] | Potency [19]

CCN(CC)CCNC(=O)c1ccc(NC(C)=O)cc1
inactive: Potency [1] | Potency [2] | max response [3] -0.786% | Potency [4] | Potency [5] | Potency [6] | Potency [7] | Potency [8] | Potency [9] | Potency [10] | Potency [11] | Potency [12] | Potency [13] | Potency [14] | Potency [15] | Potency [16] | Potency [17] | Potency [18] | Potency [19]
